Shown are actives, neighbours in structure and some others; about 0.92% of the full set was active somewhere.
TDP1 inh: qHTS Assay for Inhibitors of Tyrosyl-DNA Phosphodiesterase (TDP1) | Tyrosyl-DNA phosphodiesterase 1 (Homo sapiens), Q9NUW8 | recombinant TDP1, AlphaScreen DNA substrate cleavage | Potency, µM (highest dose often 130 µM), for the others: at the highest dose activity change, negative = inhibition, usual class: inhibitors | 350,000 tested, 0.28% active; further: nearly all actives have a fitted effect of over 40% in size
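AlphaScreen read-out: signal falls as enzyme removes the 3' tyrosine-FITC from a 5'-biotinylated DNA oligo (15 nM, 5 min, RT). Enzyme was E. coli-made recombinant Tdp1 at 1 nM, exposed to compound for 15 min beforehand; beads 10 ug/ml, 10 min.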
BLM helicase inh: qHTS Assay for Inhibitors of Bloom's syndrome helicase (BLM); RecQ-like DNA helicase BLM (Homo sapiens), P54132; AID 2528, 2010; Potency, µM (highest dose often 56.1 µM), for the others: top-dose activity change, negative = inhibition, hits mostly inhibitors; recombinant BLM DNA unwinding, fluorescence dequenching; 350,000 tested, 0.2% active;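 further: plate controls were vehicle for no effect and no enzyme for full effect; nearly all actives have a fitted effect of over 35% in size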
FEN1 inhibitor: qHTS Assay for the Inhibitors of Human Flap endonuclease 1 (FEN1); P39748; Recombinant FEN1 flap cleavage, fluorescence, 15 min; Potency, µM (titrated, usually from 114 µM), for inactives: at the top dose activity change, negative = inhibition, actives largely listed as inhibitors; 390,000 tested, 0.35% active; AID 588795, 2011; further: nearly all actives have a fitted effect of over 65% in size
Target sequence (P39748 whole entry, looked up): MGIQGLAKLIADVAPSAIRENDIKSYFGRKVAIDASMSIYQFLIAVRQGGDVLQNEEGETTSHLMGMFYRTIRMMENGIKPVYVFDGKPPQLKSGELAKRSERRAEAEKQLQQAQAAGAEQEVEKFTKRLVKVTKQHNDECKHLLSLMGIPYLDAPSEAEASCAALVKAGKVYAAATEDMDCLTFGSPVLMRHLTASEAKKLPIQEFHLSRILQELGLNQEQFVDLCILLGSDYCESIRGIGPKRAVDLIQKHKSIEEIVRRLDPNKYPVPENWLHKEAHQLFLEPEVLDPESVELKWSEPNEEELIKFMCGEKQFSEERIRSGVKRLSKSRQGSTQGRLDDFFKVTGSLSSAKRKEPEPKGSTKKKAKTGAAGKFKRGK
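Enzyme 10 nM, 15 min RT preincubation with compound; start with substrate 50 nM final; reads at 0 and 15 min; qHTS titration, four-parameter Hill fit.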
RECQ1 inh: qHTS Assay for Inhibitors of RecQ-Like Dna Helicase 1 (RECQ1) | RECQ1 DNA unwinding, red fluorescence kinetic read | 240,000 tested, 0.54% active | ATP-dependent DNA helicase Q1 (Homo sapiens), P46063 | Potency, µM (top dose mostly 57.3 µM), for the others: at the highest dose activity, negative = inhibition, hits mostly inhibitors | AID 2549, 2010;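 further: plate controls were vehicle for no effect and no enzyme for full effect; nearly all actives have a fitted effect of over 30% in size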
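RECQ1T1 50 nM; forked duplex (20 bp + 30-nt ss tails) 200 nM, ATP 2 mM final; pH 8.0, 2 mM MgCl2, 2.5 ug/ml poly(dI-dC); 15 min compound preincubation; discontinuous kinetic read over 2 h at RT.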
APE1 inh: qHTS Assay for Inhibitors of the Human Apurinic/apyrimidinic Endonuclease 1 (APE1) | recombinant APE1, TAMRA/BHQ-2 abasic DNA cleavage fluorescence | Potency, µM (highest dose often 65.8 µM), inactives show at the top dose activity change, negative = inhibition, usual class: inhibitors | 350,000 tested, 0.35% active | AID 2517, 2012;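 further: plate controls were vehicle for no effect and reference inhibitor for full effect; nearly all actives have a fitted effect of over 55% in size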
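APE1 at 0.75 nM preincubated 15 min at room temperature with compound. Reaction then started with 50 nM double-stranded THF-abasic substrate labelled with TAMRA/BHQ-2, and 525/598 nm fluorescence read kinetically. Activity taken as third-minus-first read difference, normalized to DMSO and NSC13755 controls.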
* = called active by the depositor; i = inactive; ? = inconclusive; · = no result shown; [ ] = remark or other dose. The call rests on the fitted dose curve; in most records, active means well fitted curve in the direction sought with a large enough effect; inconclusive means small, poorly fitted or top-dose-only effect, or another doubt; inactive means no such curve, though single readings can be large; an effect the other way counts as inactive or inconclusive. Unless noted, on the % scale 0 is the no-effect control and ±100 the full control effect; potency means the concentration at half of the fitted maximal effect.

SMILES | TDP1 inh | BLM helicase inh | FEN1 inhibitor | RECQ1 inh | APE1 inh
CN(Cc1ccco1)c1cc(-c2ccc3c(c2)OCO3)ncn1 | · | -4% | · | -6% | ?
Cn1c2cc(B(O)O)sc2c2cnn(Cc3c(F)cccc3F)c(=O)c21 | · | · | · | · | 21µM*
CN1C(=O)N(C)C2=NNC=NC2(O)C1=O (configuration not stated) | · | 28µM* | · | -3% | 13%
N#C/C(=C\c1cc(Br)c(O)c(Br)c1)c1nc2ccccc2c(=O)[nH]1 | ? | 13µM* | -26% | · | ·
N#C/C(=C\c1ccccc1OCc1ccc(C(=O)O)cc1)c1ccccc1 | 0% | -7% | -17% | i | 6%
O=C(NCCO)c1ccc2nc(-c3ccco3)c(-c3ccco3)nc2c1 | · | -27% | 45µM* | -28% | ?
CCCCC(O)C(=O)Nc1cc(C(F)(F)F)ccc1Cl (configuration not stated) | -5% | · | · | · | ·
COc1ccc(CNC(=O)c2cc3cccc4c3n2CC(C)S4)cc1OC (configuration not stated) | 8% | -10% | ? | · | ·
COc1cc2cncnc2cc1OCCCCC(N)=O | · | · | -14% | · | ·
CCc1ccc(/C=C2/SC(=S)N(CCC(=O)Nc3cccc(C(=O)O)c3)C2=O)cc1 | 28µM* | -5% | -25% | · | ?
Cc1nn(S(=O)(=O)c2ccc(C(C)(C)C)cc2)c(C)c1S(=O)(=O)N1CCCCCC1 | 5% | 3% | -3% | · | ·
CCCCc1nc2c(c3c1C[C@H](C)OC3)CN(C(=O)N[C@@H](C)c1ccccc1)CC2 | 15%[12.3 µM] | 1%[12.4 µM] | · | i[11.5 µM] | -3%[12.4 µM]
O=C(/C=C/c1ccc(O)c(O)c1)OCCc1ccccc1 | 13% | -10% | -5% | -18% | ?
Cc1cc2c(s1)c1cnn(Cc3cccc(F)c3F)c(=O)c1n2C | -4% | · | · | · | ·
Nc1c(O)ccc2c1C(=O)c1ccccc1C2=O | 3% | -26% | 50µM* | -23% | -5%
Cc1ccc2c(=O)cc(C(=O)Nc3ccc(S(=O)(=O)Nc4onc(C)c4C)cc3)oc2c1C | 2% | 4% | -5% | · | ·
O=C1/C(=C\c2ccco2)NC(=S)N1c1ccccc1 | 0% | -4% | -12% | i | 2%
C=CCn1c(SCC(=O)Nc2nnc(C)s2)nnc1C1CC1 | 28µM* | -1% | -3% | · | -33%
Cc1cc(NCCCCCCCNc2cc(C)nc3cc([N+](=O)[O-])ccc23)c2ccc([N+](=O)[O-])cc2n1 | · | · | 45µM* | · | ·
COc1ccc(-c2nc3ccccc3c(=O)n2Cc2ccco2)cc1COc1ccc(NC(C)=O)cc1 | -4% | · | · | · | ·
COc1ccc(-c2cc3ccc(O)cc3oc2=O)cc1OC | 79µM* | -15% | -9% | · | -23%
COc1ccccc1C(=O)NC1=NC(c2ccc(Br)cc2)CC(=O)N1 (configuration not stated) | 0% | -4% | -6% | · | ·
COC(=O)C[C@H]1c2ccccc2[C@H]2C(=C[C@@H](C)[C@H]3C(=O)N(O)C(=O)[C@H]32)N1C(=O)OC | -11%[12.3 µM] | -1%[12.4 µM] | · | i[11.5 µM] | -1%[12.4 µM]
O=c1cc(-c2ccccc2O)oc2c(O)c(O)ccc12 | · | -30% | · | 3.2µM* | 3.5µM*
COc1cc(NC(=O)CC(c2cccs2)N2Cc3ccccc3C2=O)cc(OC)c1OC (configuration not stated) | -3% | -1% | -11% | · | ·
